The panel holds about 83,000 compounds, 20% with a hit somewhere; the sample as a whole holds those more often.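 Percent growth is the endpoint: 0 to 100 indicates growth inhibition (40 means 60% inhibition), 0 means no net growth, and negative values indicate cell death.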 Unmarked numbers belong to inactive results. Active and inactive are the calls of the source. The calls were made as follows: active = growth percent below 10; inactive = the rest.

The first experiment deals with 786-0 renal. Nature of the experiment: NCI-60 one-dose screen, 48 h (100 = growth as untreated, 0 = no growth, -100 = all killed). Conditions: 10 µM.
`O=c1c2ccccc2nc(COc2ccccc2)n1/N=C/c1ccc(F)cc1`: the growth is 89.4%.
The same measure, in the same setting: under `Nc1nc(Nc2ccc(Cl)cc2)nn1Cc1cccc(Br)c1` stands 37.4%.
On to `CC(C)CCSc1nc(NC2CC2)c(C#N)c(-c2ccc(C(C)C)cc2)n1`, for which the growth was 93.6%.
Take `COc1cccc(-c2ccc(/C=N/NC(=O)c3[nH]c4ccc(Br)cc4c3-c3ccccc3)o2)c1`: the growth was 9.39% (active).
On the same count and under the same terms, to `COc1ccc2nc(Cl)c(-c3cc(-c4ccccc4)nc(=O)[nH]3)cc2c1` belongs 57.8%.
On the same count and under the same terms, under `COc1cc2c(c(OC)c1OC)C(=O)CC(c1cccc(NC(=O)c3cccc(N)c3)c1)O2` (centres undefined) stands 91.9%; under `COc1ccc(-c2nc(S(=O)(=O)c3ccccc3)c(S(C)(=O)=O)o2)cc1`, -16.9% (active); under `CN1CCN(c2ccc(C(=O)/C=C/c3ccc(C#N)cc3)cc2)CC1`, 73.5%.
Regarding `O=C(NO)c1ccc(Cn2ccc3c(NCc4ccccc4)ncnc32)cc1`, the growth was 22.7%.
With `O=C(O)CCCCCCCCCCN1C(=O)/C(=C/c2cnc(-c3ccccc3)s2)SC1=S`, the growth was 79.3%.
On the same count and under the same terms, to `Cc1cc(=O)oc2cc(OCCCCOc3ccc(/C=C/C(=O)Nc4ccccc4[N+](=O)[O-])cc3)ccc12` belongs 111%.
On to `CCOC(=O)CNC(=O)CN(Cc1ccccc1)C(=O)[C@@]1(C)CCC[C@]2(C)[C@H]3CC4C(C(C)C)=C[C@]3(CC[C@H]21)[C@@H]1C(=O)CCC(=O)[C@H]41`, for which the growth is 78.1%.
Turning to `Cc1ccc(-c2cc(-c3cc4ccccc4nc3Cl)[nH]c(=O)n2)cc1`, the growth was -22.6% (active).
Turning to `COc1ccc2cc([C@H](C)C(=O)NCc3ccccc3)ccc2c1`, the growth is 59.7%.
Regarding `COc1cc(Cn2c(C(F)(F)F)cc3c(Cl)ncnc32)ccn1`, the growth is 93.3%.
Consider `CN(C)c1cccc2c(S(=O)(=O)Nc3cccc(-c4csc(NC(=O)CCCCCN5CCN(c6cc7c(cc6F)C(=O)N(C6CCC(=O)NC6=O)C7=O)CC5)n4)c3)cccc12` (centres undefined), for which the growth is 86.1%.
As to `COc1ccc(-c2nc(S(=O)(=O)c3ccc(C)cc3)c(S(=O)(=O)CC(=O)N(C)Cc3ccccc3)o2)cc1`, the growth was 22.2%.
On to `COc1ccc(C=CC(=O)c2ccc(-n3c(C)nc4c(cnn4-c4ccccc4)c3=O)cc2)cc1`, for which the growth was 84.6%.
Consider `O=S(=O)(Nc1ncccn1)c1ccc(-n2c(-c3ccc(Br)cc3)nc(-c3ccccc3)c2-c2ccccc2)cc1`, for which the growth is 34.5%.
On to `COc1cc(/C=C/C(=O)c2ccc(NC(=O)CSc3nnc(-c4c[nH]c5ccccc45)n3-c3ccccc3)cc2)cc(OC)c1OC`, for which the growth was 96.1%.
`CCCn1c(=O)c2[nH]c(-c3ccc(OCc4nc5ccccc5[nH]4)cc3)nc2n(CCC)c1=O`: the growth was -48.5% (active).
Still for that read-out and setting: under `Cc1ccc2nc(COc3ccc(C(=O)NNC(=S)NC(=O)c4ccccc4)cc3)[nH]c2c1` stands 74.4%; under `COc1nccnc1NS(=O)(=O)c1ccc(NC2=C(Cl)C(=O)c3nc(C)ccc3C2=O)cc1`, 99.9%.
As for `N#Cc1c(NC(=O)c2ccc(C(O)(C(F)(F)F)C(F)(F)F)cc2)sc2c1CCC(=O)C2`, the growth was -47.7% (active).
Take `O=C(Cn1nc(-c2ccccc2)ccc1=O)NNC(=S)NC1CCCCC1`: the growth was 105%.
On the same count and under the same terms, under `O=C(/C=C/Nc1ccccc1)c1ccc2c(c1)Nc1ccccc1S2` stands 87.2%; under `CC1(c2ccccc2)NC(=O)N(CC(=O)Nc2ccc(C(=O)/C=C/c3ccc(Br)cc3)cc2)C1=O` (centres undefined), 12.8%.

The test system of another experiment is COLO 205 colon. Described as above. To be noted: 10 µM.
Turning to `O=c1oc2ccc(-c3ccc(F)cc3F)cc2c(=O)n1-c1ccc(F)c(Cl)c1`, the growth was 7.64% (active).
`O=C(c1ccc(O)cc1)C1[C@H](c2ccccc2Br)[C@@H](c2ccccc2)NC12C(=O)Nc1ccc(Br)cc12` (some centres undefined): the growth is 29.7%.
For `O=C(Nc1cccc(-c2cn(-c3ccc4oc(=O)ccc4c3)nn2)c1)Nc1cc(C(F)(F)F)cc(C(F)(F)F)c1`, the growth was 44.3%.
Turning to `O=C1N/C(=N\c2nccs2)S/C1=C\c1cccs1`, the growth is 29%.
The same measure, in the same setting: to `COc1ccc2[nH]c(O)c(N=NC(=O)COc3ccc(NC(=O)Nc4ccc(Cl)cc4)cc3)c2c1` belongs -1.56% (active).
In the case of `COc1ccc(OC)c(-c2cc(-c3c[nH]c4ccccc34)nc(N)c2C#N)c1`, the growth is -23.2% (active).
In the case of `N#Cc1ccc(-c2nn(-c3ccc(C(=O)O)cc3)cc2CNc2ccc(Oc3ccccc3)cc2)cc1`, the growth was 118%.
The same measure, in the same setting: to `N#Cc1ccc(-c2nn(-c3ccc(C(=O)O)cc3)cc2CNc2cc(Cl)cc(C(F)(F)F)c2)cc1` belongs 55.7%; to `CO[C@@H]1CSS[C@H]1Cn1nc(-c2ccc(Oc3ccccc3)cc2)c2c(N)ncnc21`, 61.8%; to `Cc1ccn2c(C(=O)c3ccc(Br)cc3)cc(-c3cc(-c4ccc(N(C)C)cc4)c(C#N)c(N)n3)c2c1`, 47.5%.
On to `O=c1c2ccccc2nc(COc2ccccc2)n1/N=C/c1ccc(F)cc1`, for which the growth was 114%.
Turning to `Nc1nc(Nc2ccc(Cl)cc2)nn1Cc1cccc(Br)c1`, the growth is 24.7%.
As for `CC(C)CCSc1nc(NC2CC2)c(C#N)c(-c2ccc(C(C)C)cc2)n1`, the growth is 126%.
`COc1cccc(-c2ccc(/C=N/NC(=O)c3[nH]c4ccc(Br)cc4c3-c3ccccc3)o2)c1`: the growth was -40.6% (active).
With `COc1ccc2nc(Cl)c(-c3cc(-c4ccccc4)nc(=O)[nH]3)cc2c1`, the growth was 92.9%.
For `COc1cc2c(c(OC)c1OC)C(=O)CC(c1cccc(NC(=O)c3cccc(N)c3)c1)O2` (centres undefined), the growth was 102%.
In the case of `COc1ccc(-c2nc(S(=O)(=O)c3ccccc3)c(S(C)(=O)=O)o2)cc1`, the growth was -85.6% (active).
Still for that read-out and setting: to `CN1CCN(c2ccc(C(=O)/C=C/c3ccc(C#N)cc3)cc2)CC1` belongs 87.4%; to `O=C(NO)c1ccc(Cn2ccc3c(NCc4ccccc4)ncnc32)cc1`, -60.1% (active).
On to `O=C(O)CCCCCCCCCCN1C(=O)/C(=C/c2cnc(-c3ccccc3)s2)SC1=S`, for which the growth was 141%.
Turning to `Cc1cc(=O)oc2cc(OCCCCOc3ccc(/C=C/C(=O)Nc4ccccc4[N+](=O)[O-])cc3)ccc12`, the growth was 124%.
Take `CCOC(=O)CNC(=O)CN(Cc1ccccc1)C(=O)[C@@]1(C)CCC[C@]2(C)[C@H]3CC4C(C(C)C)=C[C@]3(CC[C@H]21)[C@@H]1C(=O)CCC(=O)[C@H]41`: the growth is 79.4%.
Consider `Cc1ccc(-c2cc(-c3cc4ccccc4nc3Cl)[nH]c(=O)n2)cc1`, for which the growth is 24.7%.
As to `COc1ccc2cc([C@H](C)C(=O)NCc3ccccc3)ccc2c1`, the growth is 0.915% (active).
For `COc1cc(Cn2c(C(F)(F)F)cc3c(Cl)ncnc32)ccn1`, the growth was 79.9%.
On to `CN(C)c1cccc2c(S(=O)(=O)Nc3cccc(-c4csc(NC(=O)CCCCCN5CCN(c6cc7c(cc6F)C(=O)N(C6CCC(=O)NC6=O)C7=O)CC5)n4)c3)cccc12` (centres undefined), for which the growth is 104%.
In the case of `COc1ccc(-c2nc(S(=O)(=O)c3ccc(C)cc3)c(S(=O)(=O)CC(=O)N(C)Cc3ccccc3)o2)cc1`, the growth is 45.9%.
For `COc1ccc(C=CC(=O)c2ccc(-n3c(C)nc4c(cnn4-c4ccccc4)c3=O)cc2)cc1`, the growth is 116%.
For `O=S(=O)(Nc1ncccn1)c1ccc(-n2c(-c3ccc(Br)cc3)nc(-c3ccccc3)c2-c2ccccc2)cc1`, the growth was 124%.
In the case of `COc1cc(/C=C/C(=O)c2ccc(NC(=O)CSc3nnc(-c4c[nH]c5ccccc45)n3-c3ccccc3)cc2)cc(OC)c1OC`, the growth was 102%.
Still for that read-out and setting: to `CCCn1c(=O)c2[nH]c(-c3ccc(OCc4nc5ccccc5[nH]4)cc3)nc2n(CCC)c1=O` belongs 89.1%; to `Cc1ccc2nc(COc3ccc(C(=O)NNC(=S)NC(=O)c4ccccc4)cc3)[nH]c2c1`, 84%.
In the case of `COc1nccnc1NS(=O)(=O)c1ccc(NC2=C(Cl)C(=O)c3nc(C)ccc3C2=O)cc1`, the growth is 134%.
As to `N#Cc1c(NC(=O)c2ccc(C(O)(C(F)(F)F)C(F)(F)F)cc2)sc2c1CCC(=O)C2`, the growth is -89.3% (active).
For the compound `O=C(Cn1nc(-c2ccccc2)ccc1=O)NNC(=S)NC1CCCCC1`, the growth is 135%.
As to `O=C(/C=C/Nc1ccccc1)c1ccc2c(c1)Nc1ccccc1S2`, the growth is 100%.
For the compound `CC1(c2ccccc2)NC(=O)N(CC(=O)Nc2ccc(C(=O)/C=C/c3ccc(Br)cc3)cc2)C1=O` (centres undefined), the growth is 64.1%.
